Among the data in ChEMBL document CHEMBL4513216, “Probing the Open Global Health Chemical Diversity Library for Multistage-Active Starting Points for Next-Generation Antimalarials” (ACS Infect Dis, 2020) are INHIBITION values, retold here.

Each structure is given as a SMILES string. Screen size: about 69,000 compounds; about 8,600 (12%) showed an effect of 50% or more. Only a selection was taken, and strong results are over-represented in it overall.

The test system of this experiment is Plasmodium berghei. Description: Screen against P. berghei liver stage (PbLuc), transformed with Luciferase, at 10uM. Format: functional, HepG2. Conditions: tested at 10 uM.
`Cc1nccn1-c1nccnc1C1CCCN(C)C1` (centres undefined): the INHIBITION is 34.55%.

As for `N#Cc1ccc(N2CCC3(CCC(=O)N3Cc3ccncc3)CC2)nc1`, the INHIBITION is reported as 43.9%.

Consider `Cn1cc(CC2CCN(C(=O)NCc3cccc(C#N)c3)C2)cn1` (centres undefined), for which the INHIBITION is 8.55%.

For `CC1CN(Cc2cccc(C#N)c2)CCN1c1ccc2nncn2n1` (centres undefined), the INHIBITION was determined as 53.5%.

Turning to `CC(=O)NC[C@H]1COCc2nc3c(C)cccc3n21`, the INHIBITION was 46.4%.

On to `Cc1cc(=O)n(CC(=O)NCC2CCCO2)c(-c2ccccc2)n1` (centres undefined), for which the INHIBITION is given as 21%.

On to `Cc1cc(C)n(CC2CCCN2C(=O)c2ccc3ccccc3n2)n1` (centres undefined), for which the INHIBITION was determined as 21%.

As to `CNCCNc1ccc(-c2nc(-c3cccc(OC)c3OC)no2)cn1`, the INHIBITION is reported as 25.8%.

For the compound `CCO[C@H]1C[C@@H](O)C12CCN(C1CCN(c3ccccc3C)CC1)CC2`, the INHIBITION is listed as 69.4%.

For the compound `COCCCNC(=O)CN1CCC(c2ccccc2)C1` (centres undefined), the INHIBITION was -4.99%.

On to `CC(C)CCC1=NC2(CCN(C(=O)N3CCN(C)CC3)CC2)C(=O)N1`, for which the INHIBITION is reported as -23.5%.

As for `Cn1cc(C(=O)NC(Cn2cccn2)C(C)(C)C)cn1` (centres undefined), the INHIBITION was 35.2%.

As to `CN1CCCC1c1cc2cccnc2n1Cc1ccc(F)cc1` (centres undefined), the INHIBITION is recorded as 30.85%.

`CO[C@H]1CCN(S(=O)(=O)c2cccs2)[C@H]1Cc1ccncc1`: the INHIBITION worked out at 7.77%.

With `Cc1ccc2c(c1)nc1n2[C@@H](CNC(=O)c2ccccn2)COC1`, the INHIBITION is given as 57%.

Turning to `CNC(=O)[C@H]1C[C@@H]2CN(C(=O)c3ccsc3)C[C@@H]2N1S(C)(=O)=O`, the INHIBITION is on record as 32.2%.

Regarding `O=C(c1ccccn1)N1CCc2c(nc(-c3ccncc3)[nH]c2=O)C1`, the INHIBITION was -12.1%.

As to `Cc1cnn(C2CN(CC(O)COc3ccc(C#N)cc3)C2)c1` (centres undefined), the INHIBITION was 72.7%.

`CCOC(=O)[C@@H]1[C@H]2CN(C(=O)OC)CCN2C[C@H]1c1ccccc1`: the INHIBITION is reported as -43.6%.

In the case of `COCC1CC2(CCN(c3ccccn3)CC2)CN1C(C)C` (centres undefined), the INHIBITION worked out at 64.7%.

For `CCc1cnc(CN(C)C(=O)NC2CCN(c3ccccc3)C2)s1` (centres undefined), the INHIBITION amounted to -53.7%.

In the case of `O=C(Cc1ccc(F)cc1)NCCNCC1CNc2ccnn2C1` (centres undefined), the INHIBITION worked out at 19.7%.

For `N[C@@H](Cc1ccccc1)c1nnc(S(=O)(=O)Cc2ccccc2)o1`, the INHIBITION is on record as 53.8%.

Consider `COc1cccc(-c2ncc3c(n2)N(C)CCN(CCN(C)C)C3=O)c1`, for which the INHIBITION is 57.5%.

Take `N#Cc1ccsc1C(=O)N1CCCN(Cc2cscn2)CC1`: the INHIBITION is reported as -14%.

As for `CCCc1nccn1-c1ccc(C(C)O)cc1` (centres undefined), the INHIBITION is listed as -20.6%.

For `Cn1nc(Cn2ccnc2)c2c1CN(Cc1ccoc1)C2`, the INHIBITION worked out at -9.42%.

Turning to `N#Cc1c(Cl)nsc1NCc1cccnc1OC1CCCC1`, the INHIBITION is given as 85.9%.

Consider `CN1CCc2cc(C(=O)N(C)C)c(NCC3CC3)nc2CC1`, for which the INHIBITION is 2.59%.

`CCS(=O)(=O)CC(C)N(C)C(=O)COc1ccccc1C#N` (centres undefined): the INHIBITION came out at -29.7%.

Consider `c1cncc(C2=NOC3(CCN(Cc4c[nH]c5ccccc45)CC3)C2)c1`, for which the INHIBITION is listed as 44.1%.

For the compound `Cc1cccc(C2CCCN(S(=O)(=O)c3cccnc3)C2)n1` (centres undefined), the INHIBITION is reported as 19.36%.

Consider `CC(C)(C)OC(=O)NCCc1csc(N2CCCC2)n1`, for which the INHIBITION was determined as 65.4%.

As to `CC(C)CN1CC2(CCN(C(=O)C3CNC(=O)N3)CC2)CC1=O` (centres undefined), the INHIBITION was determined as 53%.

Take `c1csc(C2(NCc3csc(C4CC4)n3)CCCC2)n1`: the INHIBITION is reported as -9.44%.

Turning to `Cc1nn(C)c(N2CCOCC2)c1CNC(C)c1cccs1` (centres undefined), the INHIBITION is 16.9%.

As to `Cc1nnc2n1CCN(C(=O)c1ccnc(N(C)C)c1)C2`, the INHIBITION came to 21.6%.

As for `O=C(Cc1ccc(F)cc1)N1CCn2cc(Cn3cncn3)nc2C1`, the INHIBITION was found to be -13.2%.

For `CC(=O)N1CCCC1c1nccc(C)n1` (centres undefined), the INHIBITION came to 21.6%.

On to `CC(C)c1cc(N2CCC[C@H](N)C2)n2nccc2n1`, for which the INHIBITION was 13%.

For the compound `C1CN(Cc2noc(C3CC3)n2)CCN(Cc2nnc(C3CC3)o2)C1`, the INHIBITION was found to be 74.9%.

Take `COCCNC(=O)CCN1C(=O)CC2(CCCC2)C1=O`: the INHIBITION was 29%.

Take `O=C1[C@@H]2CN(Cc3cc4ccccc4o3)C[C@]2(C(=O)O)CN1CC1CC1`: the INHIBITION is on record as 79.8%.

Consider `CN(CC(N)=O)C(=O)c1cc(Cl)c(Cl)n1C`, for which the INHIBITION is on record as 8.4%.

Regarding `Cc1nnc(NCc2ccccc2Cl)c(C#N)c1C`, the INHIBITION is on record as 49.9%.

Turning to `CC(C)C(=O)NCCNC(=O)CCOc1cccc(F)c1`, the INHIBITION is recorded as 48.45%.

Consider `CS(=O)(=O)N1CCCC1c1cccc(Cc2ccccc2F)n1` (centres undefined), for which the INHIBITION was -51.4%.

As to `Cc1noc(C)c1C(=O)N[C@@H]1CCC[C@@H](Oc2ccccc2)[C@@H]1O`, the INHIBITION is on record as 17.39%.

As for `CC(NC(=O)NCc1ccoc1)c1ccc2c(c1)CCC(=O)N2` (centres undefined), the INHIBITION is given as 36.4%.

For `COc1cc(N(C)CCCn2nc(C)cc2C)ncn1`, the INHIBITION stood at 14.3%.

Take `O=C1NC2(Cc3ccccc31)CN(CC1CCCC1)C2`: the INHIBITION came out at 45.8%.

Consider `O=C(c1ccnn1COc1ccc(Cl)cc1)N1CCCC1`, for which the INHIBITION is reported as 1.45%.

As for `CN1CCCC1CCn1ccnc1-c1ccc2ccccc2n1` (centres undefined), the INHIBITION is recorded as 72.3%.

In the case of `COc1cc(N2CCCC3(CCN(c4cccnc4)C3=O)C2)ncn1` (centres undefined), the INHIBITION is given as 84.7%.

For the compound `CCCNC(=O)CCNC(=O)N1CCC(=Cc2ccccc2)CC1`, the INHIBITION turned out to be 9%.

In the case of `CCNC(=O)CCC(=O)NC1(c2cccc(C(F)(F)F)c2)CCC1`, the INHIBITION is 23.9%.

For `CC(C)CCC(=O)N1CC[C@@H]2[C@H](CC1)N(S(C)(=O)=O)CCS2(=O)=O`, the INHIBITION was -31.9%.

In the case of `CNC(=O)C1CCCCN1C(=O)c1n[nH]c(=O)c2ccccc12` (centres undefined), the INHIBITION was 8.53%.

With `Cc1ccc(CN2CCN(C(=O)c3ccccc3O)C(C)C2=O)cc1` (centres undefined), the INHIBITION is given as 37.6%.
